# In all, about 48,000 compounds went through this assay and about 13,000 (27%) showed an effect of 50% or more. The list shows a part of the results.
# System: Wolbachia pipientis
# Experiment: Anti-Wolbachia Cell-Based Screen
# Type: functional
# Parameters: scale not given: in the data most compounds retested in dose-response had high values
# Details: 5 µM
row,Structure (SMILES),Percent Effect
1,Cn1cnnc1C1CCCN(C(=O)c2cc(Cl)c(Cl)n2C)C1 (configuration not stated),115.1%
2,CNc1nc2c(c(C(=O)N3CCCC3)n1)CN(Cc1cc(C)no1)CC2,97.24%
3,CCCc1cc(C(=O)NC(COC)c2ccnn2C)no1 (configuration not stated),98.08%
4,CC(C)N(Cc1ccccn1)C(=O)CN(C)C(=O)c1cccs1,109.7%
5,Cc1nc(C)n(CC2CN(CC(=O)Nc3nccs3)CCO2)n1 (configuration not stated),1.962%
6,CSCCC1c2nc[nH]c2CCN1Cc1cncn1C (configuration not stated),-0.6967%
7,Cc1ccc(OCC(O)CN2CCC(Cn3cc(C)cn3)CC2)cc1 (configuration not stated),122.4%
8,COc1ccc(CN2CCCC2)cc1Oc1cccc(C#N)n1,4.454%
9,CC(C)c1noc(CNc2cccc(-c3nnnn3C)c2)n1,-7.266%
10,c1ccc(CN2CCN(Cc3cscn3)CC2)cc1,8.549%
11,CCn1nc2c(cc1=O)CN(Cc1nc(N)c3ccccc3n1)CC2,12.33%
12,O=C1NCCO[C@H]2CN(C(=O)CCc3ccccc3Cl)CC[C@@H]12,-36.6%
13,O=C(c1cccc2c1OCO2)N1CCCCC1Cn1cccn1 (configuration not stated),-4.366%
14,CCCc1ccc(S(=O)(=O)NCCNC(=O)c2ccoc2)cc1,-13.27%
15,NC(=O)c1cc2c(nc1-c1ccoc1)CCC2,-15.41%
16,COC(=O)[C@@H]1C[C@@H](NC(=O)CN2C(=O)N(C)Cc3ccccc32)CN1C,-9.28%
17,Fc1ccc(-c2cnc(CN3CCCC3Cn3cccn3)o2)cc1 (configuration not stated),-6.963%
18,CN(C)S(=O)(=O)N1C[C@@H]2CC[C@H](C1)N(Cc1cccc(C#N)c1)C2,-14.1%
19,Cc1nn(-c2ccccc2)c(C)c1-c1ccnc(N2CCCOCC2)n1,7.099%
20,CCOCc1nc(CSc2ccncc2)n(C)n1,-5.223%
21,CCN(c1ccc(C(=O)N2CCC(C)CC2)cc1)S(=O)(=O)CC,137.9%
22,CNC(=O)[C@H]1C[C@@H]2CN(S(=O)(=O)c3ccccc3)C[C@@H]2N1C.O=C(O)C(F)(F)F,-12.02%
23,CCn1cnnc1C1CCN(C(=O)c2cccc3c2ccn3C)CC1,4.279%
24,CCc1cc(N2CCS(=O)(=O)CC2)n2nc(C)c(C)c2n1,1.934%
25,CCc1nc(CNC2CCCc3c2cnn3CC)cs1 (configuration not stated),1.475%
26,C/C(NC(=O)c1ccccn1)=C1\C(=O)C[C@@H]2[C@H]1C2(C)C,103%

row,Structure (SMILES),Percent Effect
1,CN(c1ncccc1CNC(=O)c1csnn1)C1CCCCC1,20.86%
2,O=C(Nc1cc(C(F)(F)F)ccc1Cl)c1ccc(N2CCOCC2)nn1,-2.027%
3,CCOC(=O)CSc1ccc(-c2nc(CC)no2)cn1,-9.081%
4,CC(C)(C)OC(=O)N1CCN(C(=O)c2sccc2C2CC2)CC1,-2.417%
5,CCn1cnnc1C1CCN(C(=O)c2cc(F)ccc2OC)CC1,106.7%
6,CC[C@H](Nc1nc(C(C)C)nc2c1cnn2C)c1ccccc1,-13.66%
7,CCc1nnc2n1CCN(C(=O)c1cc3cc(C)ccc3[nH]1)C2,89.42%
8,CNS(=O)(=O)c1ccccc1N1CCN(C(C)C(N)=O)CC1 (configuration not stated),-9.322%
9,CCN1CCN(C(=O)c2ccnc(N(C)C)c2)CC1,-10.63%
10,Cn1cccc1C(O)CNC(=O)COc1ccccc1F (configuration not stated),-2.595%
11,CCOCCn1nc(C)cc1C(=O)N1CCC2(CC1)[C@H](O)C[C@@H]2OCC,-36.55%
12,COc1ccc2c(=O)n(CC3CCCCN3C)ccc2c1OC (configuration not stated),-25.61%
13,Cc1cccc(C)c1C(=O)N1C[C@@H](CN2CCOCC2)[C@@H](CO)C1,-12.05%
14,c1csc(-c2nc(CN3CCOC(Cn4cccn4)C3)cs2)c1 (configuration not stated),96.48%
15,O=C(CC1CC1)N1C[C@H]2CN(CC3CC3)C(=O)[C@H]2C1,-33.8%
16,CN(C)Cc1nnc(C2CCCN(c3nc(C(N)=O)cs3)C2)n1C (configuration not stated),10.64%
17,CCS(=O)(=O)N1CCC(OCCCc2ccccc2)C1 (configuration not stated),-14.61%
18,CN(Cc1nc(C(F)(F)F)cs1)C(=O)CCc1cccnc1,99.2%
19,COc1ccc(-c2ccc(C(=O)O)c(F)c2)c(F)c1,-9.144%
20,CC(NC(=O)Nc1nccs1)c1ccncc1 (configuration not stated),-0.7222%
21,Cn1nc(Cn2cccn2)c2c1CN(Cc1ccsc1)C2.O=C(O)C(F)(F)F,-9.596%
22,CCC(CNC(=O)Cn1ccnc1)Oc1cccc(F)c1 (configuration not stated),0.7752%
23,CCCN(C)C(=O)c1ccc2c(c1)[nH]c(=O)n2CCOCC,-27.89%
24,CN(C)C1CCN(Cc2cnc(S(C)(=O)=O)n2CC2CCCCC2)C1 (configuration not stated),-18.29%
25,N[C@H]1CC[C@@H](CN2CCCn3nc(CNC(=O)C4CCC4)cc3C2)CC1,11.2%
26,COCCNC(=O)c1cccnc1Sc1cc(OC)ccc1OC,161.9%

# — ChEMBL document CHEMBL3988442, “University of Dundee, Small-Polar-MMV Screening Library” (2021)
